Screening results as filed in PubChem BioAssay.
ALR H2O2 inh – blocks human ALR sulfhydryl oxidase activity | 290,000 tested, 3.8% active | inhibition, % (test concentration not listed) | purified ALR, DTT oxidation, H2O2 HRP-luminol luminescence;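 active means mean replicate inhibition above about 79%, with every replicate also reaching it, limit read from the data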
Target sequence (P55789 whole entry, looked up): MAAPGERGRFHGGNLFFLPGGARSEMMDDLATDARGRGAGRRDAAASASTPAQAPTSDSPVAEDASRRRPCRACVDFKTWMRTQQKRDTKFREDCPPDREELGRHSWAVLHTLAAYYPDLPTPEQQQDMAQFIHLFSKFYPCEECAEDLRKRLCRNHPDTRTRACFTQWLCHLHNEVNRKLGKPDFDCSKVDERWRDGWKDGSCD
Efflux pump inh – blocks antifungal efflux pumps in multiplex yeast assay | inhibition, % at 10 µM | S. cerevisiae Candida pump triplex, Nile Red efflux | 330,000 tested, 0.44% active;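 active means plate passing quality check with inhibition over a set limit, or well fluorescence over plate mean plus 4 SD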;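 further: Nile Red retained in pooled yeast measured as flow cytometry median fluorescence; 0% = buffer negative control and 100% = Enniatin B positive control; higher means more Nile Red kept so more efflux inhibition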
GRK2 aptamer HTS – human GRK2 inhibition via aptamer displacement. AID 488847. inhibition of aptamer binding, % at 10 µM. 330,000 tested, 0.59% active. bead flow cytometry, FAM-aptamer displacement from GRK2;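 active means inhibition of aptamer binding above 40%, roughly 3 SD of noise, on plates passing a quality check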;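 further: median bead fluorescence of bound FAM aptamer so fluorescent compounds give negative values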
HDAC3 inhib – human HDAC3 inhibition. O15379. recombinant HDAC3, fluorogenic peptide/trypsin coupled, fluorescence. inhibition, % at 8.3 µM. 320,000 tested, 0.15% active; in the data active means inhibition above about 26%, passing the limit was not always enough
Target sequence (O15379 whole entry, looked up): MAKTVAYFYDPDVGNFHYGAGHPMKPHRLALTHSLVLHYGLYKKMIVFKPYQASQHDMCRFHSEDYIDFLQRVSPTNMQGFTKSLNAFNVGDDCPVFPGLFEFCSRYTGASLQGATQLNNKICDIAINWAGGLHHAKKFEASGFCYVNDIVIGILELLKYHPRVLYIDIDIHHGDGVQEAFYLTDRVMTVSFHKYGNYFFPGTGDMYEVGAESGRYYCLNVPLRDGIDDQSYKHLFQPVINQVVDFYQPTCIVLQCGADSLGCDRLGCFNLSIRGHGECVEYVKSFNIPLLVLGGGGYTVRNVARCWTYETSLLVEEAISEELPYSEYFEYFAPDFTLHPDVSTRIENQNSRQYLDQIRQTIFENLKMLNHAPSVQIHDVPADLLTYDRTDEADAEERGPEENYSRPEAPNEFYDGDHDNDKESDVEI
Rtt109 Vps75 – blocks Candida albicans Rtt109/Vps75 acetyltransferase activity | inhibition, % at 34.9 µM | 330,000 tested, 0.16% active | purified Rtt109/Vps75, ThioGlo CoA-SH fluorescence, 4 h | AID 540336 | Q5AAJ8;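 active means inhibition of at least 50% in every replicate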
Rce1 inh – inhibitors of yeast Ras-converting enzyme. Q03530. yeast membranes, quenched prenylated peptide cleavage fluorescence. calls only. 290,000 tested, 0.27% active. AID 2563;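 active means fall in fluorescence gain of 50% or more versus controls, with final raw signal at or below 3038400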;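 further: plate controls were neutral control wells for no effect and wells lacking membranes for full effect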
Yeast cmpd fluor – counter-screen for efflux pump inhibitors: compound fluorescence. S. cerevisiae AD/pABC3, flow cytometry. fluorescence ratio to DMSO, % at 10 µM. shares compounds with Efflux pump inh. 1,700 tested, 4% active. AID 588517;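 active means fluorescence ratio to DMSO above its plate's cutoff, the plate mean ratio plus 5 SD, cut at about 210% in these data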;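 further: unstained yeast with no Nile Red so the signal is compound autofluorescence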
Mdr1 pump inh – Candida Mdr1 efflux pump inhibition | S. cerevisiae AD/CaMDR1, Nile Red efflux, flow cytometry | 1,700 tested, 1% active | inhibition, % at 10 µM | shares compounds with Efflux pump inh; in the data active means inhibition above about 26%;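 further: 0% = DMSO vehicle and 100% = reference inhibitor; higher means more Nile Red retained so more efflux inhibition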
CaCdr2 efflux inh – inhibitors of Candida albicans Cdr2 efflux pump. shares compounds with Efflux pump inh. S. cerevisiae AD/CaCDR2, Nile Red retention, flow cytometry. 1,700 tested, 4% active. Nile Red retention ratio vs DMSO, % at 10 µM; in the data active means Nile Red retention ratio vs DMSO above about 190%;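 further: higher ratio means more blocking of Cdr2 efflux of the dye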
CaCdr1 efflux inh – Candida Cdr1 efflux pump inhibition | S. cerevisiae AD/CaCDR1, Nile Red efflux, flow cytometry | AID 588522 | 1,700 tested, 1% active | shares compounds with Efflux pump inh | inhibition, % at 10 µM;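 active means inhibition above the screen-wide mean plus twice its standard deviation, cut at about 32% in these data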
Active calls of the source: *. Only some compounds are listed: those with a hit (about 4.5% of all), similar ones and a draw of the others.

How did O=C(COC(=O)c1ccc(O)cc1O)NCCN1C(=O)CSC1=O do in these assays?
ALR H2O2 inh: -6; Efflux pump inh: 0; GRK2 aptamer HTS: 0; HDAC3 inhib: -1; Rtt109 Vps75: 1; Rce1 inh: inactive; Yeast cmpd fluor: 100; Mdr1 pump inh: 0; CaCdr2 efflux inh: 97; CaCdr1 efflux inh: 0

How did O=C(Nc1ccc2nc3n(c(=O)c2c1)CCCCC3)c1cc([N+](=O)[O-])ccc1F do in these assays?
ALR H2O2 inh: 5; Efflux pump inh: 0.7*; GRK2 aptamer HTS: 4; HDAC3 inhib: 2; Rtt109 Vps75: -11; Rce1 inh: inactive; Yeast cmpd fluor: 94; Mdr1 pump inh: 0; CaCdr2 efflux inh: 90; CaCdr1 efflux inh: 0

What do the screens show for `CC(C)(C)c1ccc(OCC(=O)N(Cc2cccs2)C2CCS(=O)(=O)C2)cc1` (centres undefined)?
ALR H2O2 inh: 16; Efflux pump inh: 0; GRK2 aptamer HTS: 2; HDAC3 inhib: 4; Rtt109 Vps75: 6; Rce1 inh: inactive

How did CC(=O)c1sccc1NC(=O)CC(C)(C)CC(=O)O do in these assays?
ALR H2O2 inh: 0; Efflux pump inh: 0; GRK2 aptamer HTS: 3; HDAC3 inhib: 9; Rce1 inh: inactive

How did O=C(COC(=O)c1cc(Cl)ccc1Cl)NCCN1C(=O)CSC1=O do in these assays?
ALR H2O2 inh: -3; Efflux pump inh: 32*; GRK2 aptamer HTS: 1; HDAC3 inhib: -9; Rtt109 Vps75: -6; Rce1 inh: inactive; Yeast cmpd fluor: 95; Mdr1 pump inh: 0; CaCdr2 efflux inh: 101; CaCdr1 efflux inh: 0

How did CCCCN(C(=O)c1cc(S(=O)(=O)N2CCCCCC2)ccc1OC)c1ccccc1 do in these assays?
ALR H2O2 inh: 1; Efflux pump inh: 0; GRK2 aptamer HTS: 0; HDAC3 inhib: 9; Rtt109 Vps75: 11; Rce1 inh: inactive

What do the screens show for `Cc1cc(N)n(-c2ccccn2)n1`?
ALR H2O2 inh: 1; Efflux pump inh: 0; GRK2 aptamer HTS: 0; HDAC3 inhib: -3; Rtt109 Vps75: 8; Rce1 inh: inactive

What do the screens show for `COC(=O)[C@H](Cc1ccccc1)NC(=O)c1cc(COc2c(F)cccc2F)on1`?
ALR H2O2 inh: 0; Efflux pump inh: 0; GRK2 aptamer HTS: 8; HDAC3 inhib: 3; Rtt109 Vps75: 10; Rce1 inh: inactive; Yeast cmpd fluor: 92; Mdr1 pump inh: 0; CaCdr2 efflux inh: 106; CaCdr1 efflux inh: 0

What do the screens show for `C=CCNC(=O)c1ccccc1NS(=O)(=O)c1ccc(OC)c(C(=O)N2CCOCC2)c1`?
Efflux pump inh: 0; GRK2 aptamer HTS: 0; HDAC3 inhib: 0; Rtt109 Vps75: 5; Rce1 inh: inactive

What do the screens show for `Cc1ccc(S(=O)(=O)N2CCOC23CCN(C(=O)C(=O)NCc2ccccc2)CC3)cc1`?
ALR H2O2 inh: 1; Efflux pump inh: 0; GRK2 aptamer HTS: 0; HDAC3 inhib: 6; Rtt109 Vps75: 1; Rce1 inh: inactive

What do the screens show for `CCOc1ccc(CCNC(=O)C2CC(=O)N(c3ccc4c(c3)OCCO4)C2)cc1OCC` (centres undefined)?
ALR H2O2 inh: -3; Efflux pump inh: 0; GRK2 aptamer HTS: 2; HDAC3 inhib: 9; Rtt109 Vps75: 15; Rce1 inh: inactive

Results for Cc1ccc(C)c(-c2cc(C(=O)Nc3sc(C)c(C)c3C(N)=O)c3ccccc3n2)c1 ?
ALR H2O2 inh: -4; Efflux pump inh: 0; GRK2 aptamer HTS: 2; HDAC3 inhib: -1; Rtt109 Vps75: 2; Rce1 inh: inactive; Yeast cmpd fluor: 98; Mdr1 pump inh: 0; CaCdr2 efflux inh: 104; CaCdr1 efflux inh: 0

Results for O=C(NCc1ccco1)C1CCN(C(=O)c2ccc(Cl)cc2Cl)CC1 ?
Efflux pump inh: 0; GRK2 aptamer HTS: 1; HDAC3 inhib: 5; Rtt109 Vps75: -5; Rce1 inh: inactive

What do the screens show for `Cc1sc2ncnc(N3CCC(C(=O)NNC(=O)COc4cccc(C(F)(F)F)c4)CC3)c2c1C`?
ALR H2O2 inh: -6; Efflux pump inh: 0; GRK2 aptamer HTS: 1; HDAC3 inhib: 10; Rce1 inh: inactive

What do the screens show for `N#C/C(=C\c1ccc(-c2cccc(Cl)c2)o1)C(=O)Nc1cccc2cccnc12`?
ALR H2O2 inh: -3; Efflux pump inh: 0; GRK2 aptamer HTS: 0; HDAC3 inhib: -2; Rtt109 Vps75: -32; Rce1 inh: inactive

Results for O=C(NN1C(=O)/C(=C/c2cccs2)SC1=S)c1cccnc1 ?
Efflux pump inh: 0; GRK2 aptamer HTS: 1; HDAC3 inhib: 6; Rce1 inh: inactive; Yeast cmpd fluor: 105; Mdr1 pump inh: 0; CaCdr2 efflux inh: 93; CaCdr1 efflux inh: 0

Results for COc1ccc(-c2cc(C(F)(F)F)n3nc(C(=O)N(C)Cc4ccccc4)cc3n2)cc1OC ?
ALR H2O2 inh: -4; Efflux pump inh: 1.4*; GRK2 aptamer HTS: 4; HDAC3 inhib: -6; Rtt109 Vps75: -13; Rce1 inh: inactive; Yeast cmpd fluor: 96; Mdr1 pump inh: 0; CaCdr2 efflux inh: 97; CaCdr1 efflux inh: 0

Results for Cc1ccc(NC(=O)CNc2ccccc2N2CCCC2=O)cc1S(=O)(=O)N1CCCCC1 ?
ALR H2O2 inh: 6; Efflux pump inh: 0; GRK2 aptamer HTS: 3; HDAC3 inhib: 2; Rtt109 Vps75: 8

What do the screens show for `CCn1c(SCC(=O)Nc2ccc(OC)c(OC)c2)nnc1-c1cccs1`?
ALR H2O2 inh: -3; Efflux pump inh: 0; GRK2 aptamer HTS: 4; HDAC3 inhib: -5; Rtt109 Vps75: 1

What do the screens show for `COc1cc(Cn2nnc3ccccc32)cc(Br)c1O`?
ALR H2O2 inh: 39; Efflux pump inh: 0; GRK2 aptamer HTS: 4; HDAC3 inhib: 6; Rtt109 Vps75: -6; Rce1 inh: inactive

What do the screens show for `O=C(Nc1nccs1)c1cc(-c2ccccc2)nc2ccccc12`?
ALR H2O2 inh: -2; Efflux pump inh: 11*; GRK2 aptamer HTS: 0; HDAC3 inhib: 1; Rtt109 Vps75: 2; Rce1 inh: inactive; Yeast cmpd fluor: 103; Mdr1 pump inh: 0; CaCdr2 efflux inh: 101; CaCdr1 efflux inh: 0
